Results reported in PubChem BioAssay AID1209 (Sanford-Burnham Center for Chemical Genomics, 2008).
Hit rate of the full screen: of about 190,000 compounds, about 810 (0.43%) were called active. The list comes from a sample in which actives are over-represented; it also holds similar structures and randomly drawn compounds. A number with no mark means an inactive call. Cut-off read from the data, not from the text of the source: active = inhibition above about 50%; inactive = the rest.

What follows are molecules tested against Mannose-6-phosphate isomerase (Homo sapiens) (UniProt P34949) (assay: MPI enzyme activity inhibition – biochemical, fluorescence intensity, coupled assay, primary screen (AID 1209;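 note: plate controls were DMSO vehicle for no effect and wells lacking substrate for full effect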)). Conditions: purified PMI enzyme, at 20 µM, stronger effect = higher value.
Mannose-6-phosphate isomerase (Homo sapiens), sequence (P34949 whole entry, looked up): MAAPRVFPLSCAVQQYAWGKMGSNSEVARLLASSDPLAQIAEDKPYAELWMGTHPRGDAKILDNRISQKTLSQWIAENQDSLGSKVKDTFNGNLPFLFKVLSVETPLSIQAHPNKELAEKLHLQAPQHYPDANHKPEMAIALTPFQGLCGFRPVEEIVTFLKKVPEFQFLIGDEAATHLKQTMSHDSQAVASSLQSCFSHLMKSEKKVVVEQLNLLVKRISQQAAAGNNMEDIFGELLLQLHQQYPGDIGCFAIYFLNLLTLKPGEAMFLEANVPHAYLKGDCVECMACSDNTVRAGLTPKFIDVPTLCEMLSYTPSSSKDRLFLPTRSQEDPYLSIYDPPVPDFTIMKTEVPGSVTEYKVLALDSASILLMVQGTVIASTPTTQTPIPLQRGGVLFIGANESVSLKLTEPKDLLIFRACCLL

**Q.** Which inhibition does the source give for O=C(NNC(=O)C(c1ccccc1)c1ccccc1)c1ccccn1 here?
**A.** 10.3%

**Q.** With CCOC(=O)N1CCN(c2nc(C)cc(C(F)(F)F)n2)CC1 as the molecule, how does the inhibition read?
**A.** 15.5%

**Q.** COc1ccc(-c2c(C)n([O-])c3c([n+]2=O)CCC3)cc1OC was tested. Which inhibition did it give?
**A.** 8%

**Q.** Which inhibition does the source give for COc1ccc(C2c3c(oc4ccc(C)cc4c3=O)C(=O)N2c2cc(C)ccn2)cc1OC (centres undefined) here?
**A.** 30.5%

**Q.** How did the inhibition turn out when O=c1cc(-c2ccccc2)[nH]c2ccccc12 was run?
**A.** -3.1%

**Q.** Which inhibition does the source give for COc1ccc(NC(=O)CSc2nc3c(c(-c4cccs4)c2C#N)CN(C)CC3)cc1OC here?
**A.** 59.8% (active)

**Q.** Which inhibition does the source give for CCOc1ccc(NC(=S)Nc2cc(-c3ccccc3)[nH]n2)cc1 here?
**A.** 35.1%

**Q.** How did the inhibition turn out when Cc1noc(C)c1C(=O)OCC(=O)NC(=O)NC12CC3CC(CC(C3)C1)C2 was run?
**A.** -2.2%

**Q.** With Cn1c(SCC(=O)N2CCc3ccccc32)nnc1-c1ccc(S(=O)(=O)N2CCCC2)cc1 as the molecule, how does the inhibition read?
**A.** 18.8%

**Q.** For CC(=O)N1CCc2cc(S(=O)(=O)CCC(=O)N3CCc4ccccc4C3)ccc21, which inhibition is on record?
**A.** -7.9%

**Q.** Which inhibition does the source give for O=C1CN(CC(=O)Nc2ccc(SC(F)F)cc2)CCN1 here?
**A.** 2.5%

**Q.** CCCCNc1cc(NC(C)=O)cc2cc(OC)c(OC)cc12 was tested. Which inhibition did it give?
**A.** 53.3% (active)

**Q.** For Cc1cc(C)cc(N(C(=O)CNS(=O)(=O)c2ccccc2)C(C(=O)NCc2ccccc2)c2ccc(C)o2)c1 (centres undefined), which inhibition is on record?
**A.** 18.8%

**Q.** COc1cccc(C2CC(=O)N3CN(c4ccccc4F)CSC3=C2C#N)c1 (centres undefined) was tested. Which inhibition did it give?
**A.** 16%

**Q.** How did the inhibition turn out when CCc1ccccc1NC(=O)N1CCC(NC(=O)C(Cc2ccccc2)NC(C)=O)CC1 (centres undefined) was run?
**A.** -12.4%

**Q.** With COc1ccc(OC)c2c(C)cc(NCCN3CCOCC3)nc12 as the molecule, how does the inhibition read?
**A.** 11.7%

**Q.** COc1ccccc1NS(=O)(=O)c1cc(NC(=O)Nc2cccc(C)c2)ccc1N1CCCCC1 was tested. Which inhibition did it give?
**A.** 0.3%

**Q.** Which inhibition does the source give for CCCCOc1ccc(-c2c(C(=O)Nc3ccccc3)c(C)[nH]c(=S)c2C#N)cc1 here?
**A.** 13.9%

**Q.** Which inhibition does the source give for c1ccc(-c2nnc3sc(CN4CCC5(CC4)OCCO5)cn23)cc1 here?
**A.** 10.9%

**Q.** For CCC(C)(C)NC(=O)C(c1ccco1)N(C(=O)c1csnn1)c1cccc(F)c1 (centres undefined), which inhibition is on record?
**A.** -1.3%

**Q.** How did the inhibition turn out when CCS(=O)(=O)c1ccc2c(c1)N(S(=O)(=O)c1ccc(Cl)cc1)CC(C(=O)O)O2 (centres undefined) was run?
**A.** -3.9%

**Q.** For CCCCc1nc2c(=O)[nH]c3ccccc3c2o1, which inhibition is on record?
**A.** 0.8%

**Q.** Which inhibition does the source give for COc1ccc(C(=O)CNc2ccccc2CO)cc1 here?
**A.** -10.5%

**Q.** Which inhibition does the source give for COc1ccccc1/C=N/Nc1nncc2ccccc12 here?
**A.** 2.9%

**Q.** With CCN(CC)C(=O)c1cn(C)c(=O)c2cc(OC)c(OC)cc12 as the molecule, how does the inhibition read?
**A.** 12.6%

**Q.** For Cc1ccc(C(=O)NCc2ccccc2)c(F)c1F, which inhibition is on record?
**A.** 5.5%

**Q.** For C=CCn1c(SCC)nc2sc3c(c2c1=O)CCc1ccccc1-3, which inhibition is on record?
**A.** 7.8%

**Q.** With C=CCn1c2[n+](c3ccccc3c1=O)CCCCC2 as the molecule, how does the inhibition read?
**A.** 66.2% (active)

**Q.** For CCOC(=O)c1sc(NS(=O)(=O)c2ccc(C)cc2)nc1C, which inhibition is on record?
**A.** 5.9%

**Q.** Which inhibition does the source give for Cc1ccc(-c2n[nH]c(=S)n2/N=C/c2ccncc2)cc1 here?
**A.** -12%

**Q.** For CCOc1ccc(N2C(=O)CCC2=O)cc1, which inhibition is on record?
**A.** 6.4%

**Q.** Which inhibition does the source give for Cc1ccc(/C=C2\SC(=S)N(Cc3ccccc3)C2=O)o1 here?
**A.** 18.3%

**Q.** How did the inhibition turn out when CC1(c2ccc([N+](=O)[O-])cc2)CC(C)(C)N(C(=O)c2ccccc2)c2ccccc21 (centres undefined) was run?
**A.** 15.2%

**Q.** CN1CCN(Cc2cc(Cl)c3cccnc3c2OC(=O)c2cccs2)CC1 was tested. Which inhibition did it give?
**A.** 15.8%

**Q.** Which inhibition does the source give for c1ccc(-c2ccccc2-n2cnnn2)cc1 here?
**A.** -7.6%

**Q.** For COc1ccc(S(=O)(=O)Nc2cc(Sc3ncn[nH]3)c(O)c3ccccc23)cc1, which inhibition is on record?
**A.** 98.7% (active)

**Q.** For COC(=O)CCC(=O)COc1ccc(OC)cc1C#N, which inhibition is on record?
**A.** 1.1%

**Q.** CCOc1ccc(OCC)c(NC(=O)CN2CCN(c3cccc(C)c3)CC2)c1 was tested. Which inhibition did it give?
**A.** 16.7%

**Q.** CCOC(=O)c1c(C)n(C)c2cc(OCCN(CC)CC)ccc12 was tested. Which inhibition did it give?
**A.** 10.9%

**Q.** How did the inhibition turn out when CCN(CC)CCCOC(=O)C1(c2ccccc2)CCCC1 was run?
**A.** -3.2%

**Q.** Which inhibition does the source give for COC(=O)c1ccc(C2C(Oc3ccc(OC)cc3)C(=O)N2CCc2ccc(F)cc2)cc1 (centres undefined) here?
**A.** -0.6%

**Q.** O=C(Nc1ccc(N2CCOCC2)c2nonc12)C1CCCC1 was tested. Which inhibition did it give?
**A.** 53.4% (active)

**Q.** How did the inhibition turn out when S=C(Nc1ccc(Cl)cc1)Nc1cccc2cnccc12 was run?
**A.** 26.4%

**Q.** Which inhibition does the source give for CN=c1scc(C)n1/N=C/c1ccc(O)cc1 here?
**A.** 12.4%

**Q.** COc1cc2c(C#N)c(N3CCc4ccccc4C3)nc(N)c2c(N)n1 was tested. Which inhibition did it give?
**A.** 64.3% (active)

**Q.** How did the inhibition turn out when C1=C(c2ccc(-c3ccccc3)cc2)Nc2ncnn2C1c1ccco1 (centres undefined) was run?
**A.** 52.3% (active)

**Q.** Which inhibition does the source give for CC(=O)NC1=NN(C(C)=O)C(c2ccccc2)S1 (centres undefined) here?
**A.** 10.4%

**Q.** How did the inhibition turn out when COc1ccc(S(=O)(=O)NCCSCc2ccco2)cc1 was run?
**A.** 8.5%

**Q.** How did the inhibition turn out when CCOC(=O)N1CCN(CCC(=O)c2ccc(Cl)cc2)CC1 was run?
**A.** 57.4% (active)

**Q.** How did the inhibition turn out when O=c1oc2c(CN3CCOCC3)c(O)ccc2c2ccccc12 was run?
**A.** 7.2%

**Q.** Which inhibition does the source give for COc1ccc(N(C)C(=O)Nc2ccc3c(c2)nnn3C)cc1 here?
**A.** 15.5%

**Q.** Which inhibition does the source give for NC(=S)N/N=C/c1ccccc1[N+](=O)[O-] here?
**A.** 24.6%

**Q.** Cc1ccc(C(=O)Nc2ccc(N3CCN(S(C)(=O)=O)CC3)cc2)cc1 was tested. Which inhibition did it give?
**A.** 0.4%

**Q.** Cc1ccc(/C=N/N(C)C2=NS(=O)(=O)c3ccccc32)o1 was tested. Which inhibition did it give?
**A.** 107% (active)

**Q.** For O=C(COC(=O)c1cccnc1Cl)NCC1CCCO1 (centres undefined), which inhibition is on record?
**A.** -1.2%

**Q.** How did the inhibition turn out when Oc1ccc(CN2CCN(c3ccccc3)CC2)c2cccnc12 was run?
**A.** 35.3%

**Q.** Which inhibition does the source give for CN(C)/C=C1/Oc2c(ccc3ccccc23)C1=O here?
**A.** 21.5%

**Q.** Which inhibition does the source give for OC1(c2ccc(F)cc2)CCN(Cc2ccccc2)C1 (centres undefined) here?
**A.** -8.8%

**Q.** How did the inhibition turn out when CN(C)S(=O)(=O)c1cccc(N2C(=O)CC3(CCCCC3)CC2=O)c1 was run?
**A.** 2%

**Q.** Which inhibition does the source give for O=C(O)c1ccc2c(c1)C(=O)N(c1cccc(-c3nc4ccccc4s3)c1)C2=O here?
**A.** 102% (active)

**Q.** With Cc1sc(NC(=O)C2CCCCC2C(=O)O)c(C(N)=O)c1C (centres undefined) as the molecule, how does the inhibition read?
**A.** -5.3%

**Q.** With COC(=O)c1c(-c2ccccc2)csc1NC(=O)C1CC=CCC1C(=O)O (centres undefined) as the molecule, how does the inhibition read?
**A.** -6.8%

**Q.** How did the inhibition turn out when S=C(NCCCn1ccnc1)Nc1ccc(Cl)cc1Cl was run?
**A.** 5.5%

**Q.** For COc1ccc(/C=N/NC(=O)c2ccccc2)cc1CN1CCN(c2ccc(F)cc2)CC1, which inhibition is on record?
**A.** -6.3%
